Compounds with a hit are over-represented: about 2.5% of the library has one in this group of screens.
L3MBTL1 block = inhibitors of human L3MBTL1 | AlphaScreen L3MBTL1–H3K9me1 peptide binding | Potency, µM (top dose mostly 57.1 µM), without a hit: top-dose activity, negative = inhibition, actives largely listed as inhibitors | 230,000 tested, 0.66% active; further: on the % scale 0 is the no-effect control and ±100 the full control effect; nearly all actives have a fitted effect of over 60% in size
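Read-out is AlphaScreen signal from streptavidin donor and nickel chelate acceptor beads (10 ug/mL final each) bridging L3MBTL1 (50 nM) and biotinylated K9-monomethylated H3(1-15) peptide (75 nM), after 30 min compound exposure at room temperature.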
Pol beta inh = DNA polymerase beta (human) inhibition; P06746; Pol beta primer extension/strand displacement, fluorescence kinetic; Potency, µM (series often up to 114 µM), inactives show top-dose activity change, negative = inhibition, hits mostly inhibitors; 340,000 tested, 1.3% active; AID 485314; further: on the % scale 0 is the no-effect control and ±100 the full control effect
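Enzyme-only controls used 10 nM Pol beta; buffer lacking enzyme served as negative control. Compound preincubated 15 min, then 50 nM substrate added; 0 and 10 min reads at room temperature.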
POLH inh = DNA polymerase eta (human) inhibition. Q9Y253. recombinant Pol eta, fluorescent DNA replication assay. 390,000 tested, 1.2% active. AID 588591. Potency, µM (series often up to 114 µM), for inactives: top-dose activity change, negative = inhibition, hits mostly inhibitors; further: on the % scale 0 is the no-effect control and ±100 the full control effect
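Pol eta (10 nM) was preincubated with compounds for 15 min at room temperature, after which fluorescent replication substrate (50 nM final) was added to start the reaction. Fluorescence was read kinetically at 0 and 10 min.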
APEX1 inh = inhibitors of human APE1 endonuclease; Potency, µM (titrated, usually from 65.8 µM), inactives show at the top dose activity change, negative = inhibition, actives largely listed as inhibitors; 350,000 tested, 0.35% active; recombinant APE1, TAMRA/BHQ-2 abasic DNA cleavage fluorescence; P27695;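 further: plate controls were vehicle for no effect and reference inhibitor for full effect; nearly all actives have a fitted effect of over 55% in size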
Target sequence (P27695 whole entry, looked up): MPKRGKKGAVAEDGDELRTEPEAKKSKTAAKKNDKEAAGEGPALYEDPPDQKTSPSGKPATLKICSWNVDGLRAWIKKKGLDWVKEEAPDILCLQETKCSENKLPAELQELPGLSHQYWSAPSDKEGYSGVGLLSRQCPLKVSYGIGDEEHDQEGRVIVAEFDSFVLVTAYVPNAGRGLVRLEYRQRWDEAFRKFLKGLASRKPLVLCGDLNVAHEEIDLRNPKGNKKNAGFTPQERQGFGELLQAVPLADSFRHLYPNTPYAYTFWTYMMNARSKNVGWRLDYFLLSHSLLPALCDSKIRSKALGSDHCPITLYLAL
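Quantitative HTS: incision of a TAMRA/BHQ-2 double-stranded substrate bearing a tetrahydrofuran abasic site by 0.75 nM APE1 raises fluorescence. Substrate 50 nM final, added after 15 min compound preincubation at room temperature; progress as third-minus-first kinetic read difference.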
POLI inh = DNA polymerase iota (human) inhibition | Q9UNA4 | Pol iota fluorescent replication assay, 10 min | Potency, µM (top dose mostly 115 µM), without a hit: top-dose activity, negative = inhibition, actives largely listed as inhibitors | 390,000 tested, 1% active
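Fluorescent replication assay read twice, at 0 min and 10 min after adding 50 nM (final) substrate. Enzyme (10 nM) and compounds were first incubated 15 min at room temperature; enzyme-free buffer wells were negative controls.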
Pol kappa inh = blocks human DNA polymerase kappa activity | 400,000 tested, 0.53% active | purified Pol kappa, fluorescent DNA synthesis assay, 10 min | AID 588579 | Potency, µM (titrated, usually from 107 µM), inactives show at the top dose activity, negative = inhibition, most hits filed as inhibitors; further: on the % scale 0 is the no-effect control and ±100 the full control effect
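10 nM Pol kappa was preincubated with compounds for 15 min at room temperature. Reaction started with 50 nM (final) substrate. Fluorescence read kinetically at 0 and 10 min.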
* hit, by the source's call; u = inconclusive; x = no result given; [ ] = another dose, or the depositor's remark. The call rests on the fitted dose curve; in most records, active means well fitted curve in the direction sought with a large enough effect; inconclusive means small, poorly fitted or top-dose-only effect, or another doubt; inactive means no such curve, though single readings can be large; an effect the other way counts as inactive or inconclusive. Potency means the concentration at half of the fitted maximal effect.

SMILES	L3MBTL1 block	Pol beta inh	POLH inh	APEX1 inh	POLI inh	Pol kappa inh
Cc1ccc(/C=N/n2c(C)nc3ccccc3c2=O)s1	-3.3%	-0.3%	x	0.8%	x	x
Cc1cccc(-n2cnc3c(c2=O)c2nc4ccccc4nc2n3Cc2ccco2)c1	x	39.8µM*	u	-0.6%	u	-4.6%
CCC(C(=O)Nc1ccc([N+](=O)[O-])cn1)c1ccccc1 (configuration not stated)	-4.8%	-10.2%	4.8%	-0.8%	10.1%	-9.1%
CC1(C)Cc2c(C#N)c(N3CCN(C(=O)c4ccccc4Cl)CC3)nc(-c3ccco3)c2CS1	u	20µM*	10µM*	-10.8%	u	79.4µM*
Cc1ccc2occ(CC(=O)Nc3c(C)cccc3C)c2c1	x	17.1%	-4.2%	x	u	-12.7%
COc1ccccc1CCNC(=O)Cc1c(C)c2ccc(O)cc2oc1=O	x	1.9%	-14.4%	x	2.6%	-13.2%
Cc1nn(-c2ccc(Cl)cc2)c(Cl)c1/C=N/NC(=O)c1ccc(NS(=O)(=O)c2cccs2)cc1	x	x	79.4µM*	x	-3.6%	-16.0%
Cc1ccccc1OCC(=O)N/N=C/c1ccc([N+](=O)[O-])o1	-11.1%	-20.8%	-4.2%	1.1%	u	u
CCOC(=O)c1cc2c(=O)n3ccccc3nc2n(Cc2ccco2)c1=NC(=O)c1cccc(Br)c1	x	22.4µM*	1.1%	x	39.8µM*	2.2%[60.1 µM]
COc1ccc(-c2ccc(=O)n(CC(=O)NCc3ccco3)n2)cc1	-9.7%	50.1µM*	u	u	u	-3.6%
CCOc1ccc(-n2c(=O)c3sc4ccccc4c3n(Cc3cccc(C)c3)c2=O)cc1	x	13.8%	-10.1%	x	29.1%	1.0%
O=C(NCCc1ccccc1Cl)c1ccc(Cn2c(=O)c3cccn3c3cccnc32)cc1	x	14.1µM*	u	x	u	-19.2%
Cc1ccc(/C=C/C(=O)Nc2nnc(SCc3ccc(C#N)cc3)s2)o1	5.2%	20.6%	u	1.0%	39.8µM*	u
Cn1ccnc1COc1ccc(C=O)cc1	0.7%	0.5%	-8.7%	11.1%	151.6%	-3.2%
COCc1cc(C)nc2sc3c(c12)NC(c1ccccc1C(=O)O)N(c1cccc(C(F)(F)F)c1)C3=O (configuration not stated)	x	-4.5%	-7.8%	x	-0.9%	-3.3%
N#C/C(=C\c1cccnc1)C(=O)Nc1ccccc1	10.2%	-6.7%	-17.6%	-1.8%	80.7%	-7.8%
Cn1c(SCC(=O)c2ccc3c(c2)Cc2ccccc2-3)nnc1-c1cccc(N)c1	-13.8%	0.159µM*	u	-0.1%	16.9%	-4.3%
CCN(CC)S(=O)(=O)c1cc(NC(=O)Cn2ncc(Cl)c(Cl)c2=O)ccc1C	17.8µM*	28.2µM*	35.5µM*	u	25.1µM*	70.8µM*
COc1ccc(S(=O)(=O)Nc2ccc(O)c3ccccc23)cc1	28.2µM*	7.6%	-16.6%	3.2%	20µM*	-6.9%
O=C(Cn1ncc(Cl)c(Cl)c1=O)Nc1ccc2c(c1)OCO2	4.2%	x	u	19.0%	u	-4.3%
O=C(Nc1cccnc1)c1cc(Br)c(Br)s1	-0.2%	x	-14.1%	-16.0%	37.2%	1.2%
Cc1ccnc(N/C=C(\C#N)c2nc(-c3cccc(Br)c3)cs2)c1	17.2%	35.5µM*	-20.6%	-1.3%	u	-3.6%
Cc1cc(=O)cc2oc3cc(N)c(-c4c(C)cc(O)cc4O)c(C)c3nc1-2	x	x	x	u	x	4.47µM*
Cc1ccc(C(=O)Nc2nc(C)c(C(=O)N(C)C)s2)o1	x	10.7%	-2.4%	9.6%	-1.6%	-12.2%
CC(=O)Nc1ccccc1O	0.4%	5.5%	-16.9%	19.3%	17.5%	-7.9%

From PubChem BioAssay
